# Assay outcomes: PubChem, several laboratories
# Most compounds without a hit are left out; they make up all but 1.4% or so of the library.
# E coli Lon inh – inhibitors of E. coli Lon protease, primary screen, biochemical, fluorescence polarization; AID 602123, 2011; 360,000 compounds, 0.42% hits; purified E. coli Lon protease; P0A9M0; inhibition, % at 7.94 µM; in the data active = inhibition above about 13%, passing the limit was not always enough;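 note: 0% = enzyme with probe and DMSO and 100% = no enzyme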
# GLD-1 RNA inh – GLD-1/TGE RNA complex disruptors, primary screen, biochemical, fluorescence polarization; Female germline-specific tumor suppressor gld-1 (Caenorhabditis elegans), Q17339; purified GLD-1 + fluorescein TGE RNA; inhibition, % at 5.96 µM; 320,000 compounds, 0.44% hits;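 active = percent inhibition above a per-plate cutoff, the plate mean of test compounds plus 3 SD, cut at about 30% in these data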;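 note: 0% = DMSO wells with GLD-1 and probe and 100% = wells lacking GLD-1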
# Target sequence (Q17339 whole entry, looked up): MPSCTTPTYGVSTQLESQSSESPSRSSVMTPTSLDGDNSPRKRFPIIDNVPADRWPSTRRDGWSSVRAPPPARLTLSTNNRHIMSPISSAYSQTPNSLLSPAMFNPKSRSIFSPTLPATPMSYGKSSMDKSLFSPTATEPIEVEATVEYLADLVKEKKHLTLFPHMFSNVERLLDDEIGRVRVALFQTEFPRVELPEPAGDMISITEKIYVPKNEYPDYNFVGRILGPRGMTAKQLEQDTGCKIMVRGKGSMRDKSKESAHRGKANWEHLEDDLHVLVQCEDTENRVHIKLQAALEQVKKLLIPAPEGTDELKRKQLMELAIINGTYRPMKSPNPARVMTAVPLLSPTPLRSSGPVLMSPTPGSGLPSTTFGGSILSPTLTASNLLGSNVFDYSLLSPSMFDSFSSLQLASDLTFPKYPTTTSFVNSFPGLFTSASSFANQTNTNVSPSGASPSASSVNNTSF
# BCLXL inh – inhibitors of human Bcl-xL, primary screen, biochemical, fluorescence polarization, HTS | GST-Bcl-xL / FITC-Bim BH3 peptide fluorescence polarization | inhibition, % at 10.9 µM | 320,000 compounds, 0.7% hits | AID 2129, 2009;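 active = inhibition above the mean of all tested compounds plus 3 SD, cutoff set per campaign, cut at about 30% in these data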;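 note: 0% = DMSO wells and 100% = unlabeled Bim-BH3 peptide competitor; inhibitors lower millipolarization by displacing the labeled peptide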
# EBV gp42 inh – Epstein-Barr virus gp42 inhibitors, primary screen, biochemical, uHTS, fluorescence polarization. 220,000 compounds, 0.42% hits. Fluorescence polarization binding assay, mP read-out. inhibition, % (tested at 21.74 µM). Glycoprotein 42 (Epstein-Barr virus (strain AG876)), Q1HVG2. AID 1085, 2008; in the data active = inhibition above about 50%
# Target sequence (Q1HVG2 whole entry, looked up): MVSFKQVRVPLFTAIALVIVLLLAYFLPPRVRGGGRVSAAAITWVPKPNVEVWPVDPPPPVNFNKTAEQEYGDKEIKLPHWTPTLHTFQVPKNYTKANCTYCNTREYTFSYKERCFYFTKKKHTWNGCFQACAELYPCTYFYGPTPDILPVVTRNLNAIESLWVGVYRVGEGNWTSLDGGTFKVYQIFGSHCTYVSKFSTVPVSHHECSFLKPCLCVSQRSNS
# MEX-5 binding – MEX-5 zinc finger RNA-binding disruptors – biochemical, C. elegans, fluorescence polarization, MLPCN library, primary screen; MEX-5/FITC-TCR2 RNA binding; stronger effect = lower value; activity score (negative = inhibition of binding), % at 10 µM; 300,000 compounds, 0.38% hits; AID 1832, 2009;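 active = inhibition past about -25% in most replicates, and total fluorescence under double the plate's negative control median, limit read from the data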;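 note: 0% = DMSO and -100% = 5 µM competing unlabeled TCR2 RNA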
# MCL1-BIM inh – inhibitors of MCL1 binding to BIM-BH3, primary screen, biochemical, fluorescence polarization; inhibition, % at 10.9 µM; GST-MCL1 / FITC-Bim-BH3 fluorescence polarization; Induced myeloid leukemia cell differentiation protein Mcl-1 (Homo sapiens), Q07820; AID 2057, 2009; 320,000 compounds, 0.68% hits;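 active = inhibition above the mean inhibition of all tested compounds plus 3 SD, set per campaign, cut at about 40% in these data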;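 note: 0% = DMSO wells and 100% = unlabeled Bim-BH3 peptide control; higher means more loss of mP so more displacement of Bim peptide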
# Active calls of the source: *; . = not tested or not shown.
SMILES,E coli Lon inh,GLD-1 RNA inh,BCLXL inh,EBV gp42 inh,MEX-5 binding,MCL1-BIM inh
Cc1[nH]c(=O)sc1C(=O)NCc1ccc([N+](=O)[O-])cc1,-0.5,.,.,.,.,.
C=CCN1C(=O)/C(=C/c2ccc(OCC(=O)O)cc2)S/C1=N/c1nccs1,1.9,6.0,3.8,-0.9,-1.5,-3.6
CCOC(=O)c1nnn(CC(=O)NC(=O)Nc2ccccc2)c1C(=O)OCC,-8.6,18.4,53.2*,4.3,-3.1,28.2
O=C(NCCCc1ccccc1)c1cc(COc2ccc(F)cc2Cl)on1,3.3,14.4,34.9*,.,-2.3,34.3
COc1ccc(C(=O)CSc2nnc(-c3ccco3)c(-c3ccco3)n2)cc1,1.4,.,.,31.4,0.1,.
COc1cc([N+](=O)[O-])ccc1NC(=S)Nn1cnnc1,-6.9,0.8,35.8*,.,-2.2,4.0
CCOC(=O)C1=C(N)N(c2ccccc2Oc2ccccc2)C(=O)C1,2.6,3.6,5.3,-1.1,1.5,2.9
CCCCCOc1ccc(/C=c2\sc3nc(=O)c(-c4ccccc4)nn3c2=O)cc1OC,-18.5,1.0,-4.5,-5.0,-31.2*,-13.8
Nc1nc2ncccc2cc1C(=O)NC1CCCCC1,4.3,.,.,.,.,.
CC1Cc2nc(SCC(=O)NCC3CCCO3)n(-c3ccc(F)cc3)c(=O)c2S1 (centres undefined),5.2,0.0,64.1*,.,-1.8,-1.2
CCN(CC)c1ccc(/C=C(/C#N)c2nc3ccccc3[nH]2)c(OC(C)C)c1,-479.5,-50.8,-26.2,48.0,-33.0*,-87.0
c1ccc2c3c([nH]c2c1)C1(CCCCC1)NCC3,-5.3,2.9,1.0,-11.4,3.9,-2.9
Cn1c(N)c(C(=O)COC(=O)c2ncc(Cl)c(Cl)c2Cl)c(=O)n(C)c1=O,-0.8,-4.7,3.0,-12.8,1.2,-0.9
Cc1ccn2c(=O)nc(SCC(=O)Nc3cc(C)on3)nc2c1,0.7,4.8,9.2,.,-25.5*,11.8
COc1cc(C2Nc3cccc4cccc(c34)N2)cc(OC)c1OC(C)=O,5.0,10.2,38.8*,25.2,-3.9,45.5*
COc1ccc(NC(=O)Cn2ncc(Cl)c(Cl)c2=O)cc1S(=O)(=O)N1CCOCC1,-6.5,1.7,8.3,60.7*,0.5,26.6
O=C(CCN1CCN(c2ccccc2)CC1)N/N=C/c1ccc(O)c(O)c1O,2.5,.,.,57.8*,-0.2,.
C[C@H](NC(=O)c1nc[nH]c1C(=O)N1CCNCC1)C(=O)OCc1ccccc1,-2.6,3.4,0.2,.,20.1,-2.7
CNC(=O)c1c(NC(=O)c2ccc(S(=O)(=O)N3CCCCC3C)cc2)sc2c1CCN(C)C2 (centres undefined),-15.9,-4.1,0.5,.,-26.2*,-1.6
CC1(C)C(=O)Nc2ccccc2N1C(=O)COC(=O)Cc1ccccc1F,-15.4,1.1,.,.,.,.
O=c1[nH]c(/C=C\c2ccc(O)c(O)c2)nc(O)c1[N+](=O)[O-],17.9,.,.,.,-29.7*,.
COc1cc2cccc(OC)c(=O)c2c(O)c1OC,5.3,-7.8,3.1,0.9,2.2,6.9
O=C(O)/C=C/c1ccccc1Oc1ccc(Cl)cc1Cl,2.6,-0.7,-1.9,-8.0,0.6,2.3
COc1cccc(/C=C2\SC(=S)N(CCCC(=O)NC3=NCCS3)C2=O)c1,-2.9,0.4,2.7,.,-33.9*,3.7
Cc1cc(C)cc(C(=O)N2CCCCC2)c1,-12.1,.,.,.,.,.
SMILES,E coli Lon inh,GLD-1 RNA inh,BCLXL inh,EBV gp42 inh,MEX-5 binding,MCL1-BIM inh
O=C1c2ccccc2C(=O)c2[nH]c(=O)[nH]c21,-2.5,4.8,16.7,.,-55.4*,26.6
CCCCCCCCCCCn1nnnc1N,2.7,.,.,.,.,.
Cc1ccc(/C=C/C(=O)O)cc1S(=O)(=O)N1CCCCC1,-8.1,1.8,0.6,-19.0,-29.6*,-2.9
Cc1ccc(Sc2cc(C(=O)NCCN(C)C)c3ccccc3n2)cc1,-9.5,2.7,-0.2,.,-1.6,-2.1
COc1cc(/C=N/Nc2nc3ccccc3s2)cc([N+](=O)[O-])c1O,9.6,-4.7,34.2*,8.2,-3.3,16.6
Cc1cc2nc3ccc(=[N+](C)C)cc-3sc2cc1N,2.0,.,.,-7.7,-47.9*,.
O=C(Nc1nc2n(n1)C(c1ccccc1)C=C(c1ccccc1)N2)c1ccco1 (centres undefined),-7.4,12.2,26.6,14.7,0.2,40.0*
CC(C)c1ccc(/C=C/C(=O)n2nnc3ccccc32)cc1,8.3,-3.0,1.5,85.1*,1.2,5.0
CN1Cc2c(N3CCOCC3)nc(SCCC#N)c(C#N)c2CC1(C)C,-3.3,7.7,7.4,-26.2,-1.3,3.5
CC(=O)Nc1ccc(Oc2nc(-c3ccccn3)nc3ccccc23)cc1,4.8,0.3,2.0,-0.7,-4.2,1.2
O=C(NN1C(=O)/C(=C/c2cc([N+](=O)[O-])ccc2O)SC1=S)c1ccccc1O,.,-6.7,4.6,.,-11.1,55.2*
CCOC(=O)c1ccc(NC(=O)NCCc2cnc[nH]2)cc1,15.0,-4.6,1.4,.,2.1,0.9
CCCCCCCCOc1ccc(C(=O)O)cc1,8.2,3.6,6.0,.,.,7.2
COc1ccccc1N1C(=O)C(Cl)=C(Nc2ccccc2O)C1=O,-7.4,.,.,-19.2,-28.6*,.
Cc1cc(NC(=O)c2ccco2)ncc1NC(=O)CCc1ccccc1,3.5,4.3,8.9,15.4,-4.6,8.4
O=[N+]([O-])c1cccc(/C=N/N=C\c2ccccc2)c1,-2.9,.,.,.,0.0,.
COc1cccc(NC(=O)N(CCN(C)C)C(C)c2cccnc2)c1 (centres undefined),-2.7,4.8,2.4,-18.7,-0.1,1.1
COC(=O)c1c(NC(=O)COC(=O)Cn2cnc3ccccc32)sc2c1CCCC2,6.7,-3.5,-0.1,-14.8,-1.0,-2.2
N#Cc1c(-c2ccc(Cl)cc2)c2c([nH]c1=O)-c1ccccc1OC2,2.9,2.0,11.9,0.7,-28.4*,4.7
O=C1/C(=C/c2cccnc2)SC(=S)N1Cc1ccco1,-7.2,.,.,.,.,.
CC(=O)c1ccc(N2C(=O)C3C(C2=O)C(C(=O)c2ccc(Cl)cc2)N2CCCC32)cc1 (centres undefined),.,.,.,88.6*,.,.
Nc1cc2sc(-c3ccc(C(=O)O)cc3)nc2cc1Cl,-3.2,2.0,11.7,5.3,-2.8,7.9
C=Cn1cc(CNC[C@H]2O[C@@H](n3cnc4c(=O)[nH]c(N)nc43)[C@H](O)[C@@H]2O)c(C)n1,-4.0,.,.,.,.,.
Cc1ccc(/C=C/C2=Cc3c(sc(NC(=O)CSc4n[nH]c(N)n4)c3C#N)C(C)(C)C2)o1,.,37.0*,53.8*,76.8*,4.2,60.7*
